Holding throughout (format): functional
Assay [1] deals with Solute carrier family 2, facilitated glucose transporter member 1 (Homo sapiens) (UniProt P11166). Nature of the assay: ST_JUDE_LEISH: Cytotoxicity at 2uM final concentration against transgenic Leishmania Mexicana promastigotes LmGLUT1 that are glucose transport deficient and complemented with the human glucose transporter GLUT1. Activity is measured by DNA content using SYBR green in vitro.

For assay [2], the target named is Hexose transporter 1 (Plasmodium falciparum) (UniProt O97467). The experiment in a line: ST_JUDE_LEISH: Cytotoxicity at 2uM final concentration against transgenic Leishmania Mexicana promastigotes LmPfHT that are glucose transport deficient and complemented with the Plasmodium falciparum hexose transporter. Activity is measured by DNA content using SYBR green in vitro.

Assay [3] concerns the target Glucose transporter (Leishmania mexicana) (UniProt O61059). Nature of the assay: ST_JUDE_LEISH: Cytotoxicity at 2uM final concentration against transgenic Leishmania Mexicana promastigotes LmGT2 that are glucose transport deficient and complemented with the L. Mexicana glucose transporter 2. Activity is measured by DNA content using SYBR green in vitro.

Chain of Solute carrier family 2, facilitated glucose transporter member 1 (Homo sapiens) (P11166 whole entry): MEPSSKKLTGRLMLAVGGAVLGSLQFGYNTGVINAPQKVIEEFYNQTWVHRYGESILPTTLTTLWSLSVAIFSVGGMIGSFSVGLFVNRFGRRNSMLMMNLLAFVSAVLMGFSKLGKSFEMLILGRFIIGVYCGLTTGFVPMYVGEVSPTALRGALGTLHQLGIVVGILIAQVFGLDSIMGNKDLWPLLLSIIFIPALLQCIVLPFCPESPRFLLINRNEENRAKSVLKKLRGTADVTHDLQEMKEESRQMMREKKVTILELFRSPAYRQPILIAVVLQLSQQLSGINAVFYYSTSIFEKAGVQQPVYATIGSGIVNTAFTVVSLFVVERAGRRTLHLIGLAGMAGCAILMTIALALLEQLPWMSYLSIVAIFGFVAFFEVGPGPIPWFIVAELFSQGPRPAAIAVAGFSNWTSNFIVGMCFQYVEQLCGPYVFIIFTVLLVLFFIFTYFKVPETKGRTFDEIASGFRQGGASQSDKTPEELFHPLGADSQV

`O=C(/C=C/c1ccc(Cl)c(Cl)c1)N1CCC(CN2CCC(Cc3nc4ccccc4[nH]3)CC2)CC1`: the results for the inhibition in assay [1], in assay [2] and in assay [3] were 1.43%, 1.29% and 3.16%, respectively.

Take `Cc1cccc(C)c1OC(=O)C(C)C(O)C1(Sc2ccccc2)CCN(C)CC1` (stereo not given): the inhibition in assay [1] stood at 5.2%; in assay [2], 3.78%; in assay [3], 3.85%.

With `Cc1cccc2nc(-c3cccc(-c4ccc(NC(=O)C(C)CN5CCN(C)CC5)cc4)c3)[nH]c12` (stereo not given), the inhibition in assay [1] came to 1.5%; in assay [2] it was 0.53%; in assay [3], 3.85%.

Take `CCCCCCN1CCC(NCc2cccc(C(F)(F)F)c2)CC1`: the inhibition is 9.06% in assay [1], 12.2% in assay [2] and 6.27% in assay [3].

`COc1ccc(NC(=O)c2ccc(-c3cc(NC(=O)c4ccnc(N5CCCC5)c4)ccc3C)s2)cc1N1CCN(C)CC1`: the inhibition in assay [1] is -1.75%; in assay [2] it was 0.73%; in assay [3], -1.93%.

These data come from ChEMBL document CHEMBL3433997, “St. Jude Leishmania screening dataset” (2016).
